A selection: hits, their analogues and other compounds. The true share with any hit is near 4.6%.
D1 ag: human D1 receptor agonism; P21728; HEK293 T-REx D1 cells, calcium flux, agonist mode; activation, % at 2 µM; 1% of 360,000 active; AID 504660; also: 0% is about no effect
Target sequence (P21728 whole entry, looked up): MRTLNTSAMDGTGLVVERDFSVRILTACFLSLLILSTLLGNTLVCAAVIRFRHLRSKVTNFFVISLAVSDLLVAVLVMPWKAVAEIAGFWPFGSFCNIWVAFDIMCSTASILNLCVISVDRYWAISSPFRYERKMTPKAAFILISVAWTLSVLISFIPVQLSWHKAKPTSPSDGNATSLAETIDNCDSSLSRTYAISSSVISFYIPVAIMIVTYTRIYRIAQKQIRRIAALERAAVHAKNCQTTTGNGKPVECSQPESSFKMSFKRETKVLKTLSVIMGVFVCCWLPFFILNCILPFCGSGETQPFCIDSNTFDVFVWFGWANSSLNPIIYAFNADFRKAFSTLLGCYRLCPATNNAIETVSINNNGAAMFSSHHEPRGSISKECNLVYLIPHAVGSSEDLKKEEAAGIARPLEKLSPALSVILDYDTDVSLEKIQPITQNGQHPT
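Tetracycline-induced HEK293 TREx D1 cells, force-coupled to calcium signalling, were dye-loaded with a no-wash calcium kit. Compound was pin-added after a 10 s baseline. Fluorescence was read kinetically at 1 cycle/s for 180 s, with calcium rises flagged as agonism.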
D1 PAM: enhances dopamine response at the human D1 receptor. HEK293 TREx D1 cells, calcium flux, dopamine EC20 potentiation. P21728. potentiation, % at 10 µM. 0.036% of 360,000 active; in the data active = potentiation above about 30%; also: 0% is about no effect
TRHR agonist-1: agonists of human TRH receptor. P34981. TRHR cells, calcium flux fluo-8, FDSS agonist mode. activation, % at 2 µM. 0.18% of 360,000 active; also: 0% is about no effect
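TRHR-expressing cells loaded with fluo-8 calcium dye; 23 nL library compound pin-transferred, kinetic FDSS fluorescence (Ex 480/Em 530) recorded about 180 s for agonist-induced calcium release, before a 10 nM TRH EC20 addition for potentiator mode.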
TRHR enhancer-1: allosteric enhancers of human TRH receptor; P34981; TRHR cells, fluo-8 calcium fluorescence, EC20 TRH enhancement; enhancement, % at 2 µM; 0.66% of 360,000 active; in the data active = enhancement above about 30%; also: 0% is about no effect
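Enhancer read-out: after compound pinning and an initial kinetic agonist-mode read, an EC20 of TRH (10 nM final) was injected and fluo-8 calcium signal (Ex 480/Em 530) followed at 1 s/cycle for 100 cycles in TRHR-expressing cells.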
D1 antag: human D1 dopamine receptor antagonism | P21728 | HEK293 TREx D1 cells, calcium flux, dopamine EC80; active compounds read low | activity change, negative = inhibition, % at 10 µM | 3.2% of 360,000 active | AID 504652; in the data active = activity change below about -30%; also: % is scaled to controls: 0 for no effect and ±100 for the full control effect
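Inducible Hek293 Trex D1 cells (tetracycline, overnight, 30 C). Calcium dye 30–90 min RT. Antagonist mode: EC80 dopamine added after 180 s compound read.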
TRHR enhancer-2: human TRH receptor allosteric enhancement confirmation; shares compounds with TRHR enhancer-1; TRH receptor cell assay, enhancer confirmation qHTS; activity change, negative = inhibition, % at 46.1 µM; 970 tested, under 10 active; AID 493076; active = well fitted curve in the direction sought with a large enough effect; inconclusive = small, poorly fitted or top-dose-only effect, or another doubt; inactive = no such curve, though single readings can be large; an effect the other way counts as inactive or inconclusive;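 also: compound effect scored on response to added TRH at EC20 of 10 nM; 0% is about no effect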
TRHR agonist-2: confirmation of human TRH receptor agonists. shares compounds with TRHR enhancer-1. AID 493078. Potency, µM (titrated, usually from 46.1 µM), for the others: at the highest dose activation, usual class: activators. TRHR-expressing cells, agonist activation read-out. 8% of 970 active; active = well fitted curve in the direction sought with a large enough effect; inconclusive = small, poorly fitted or top-dose-only effect, or another doubt; inactive = no such curve, though single readings can be large; an effect the other way counts as inactive or inconclusive; also: potency is read from the fitted curve at half-maximal effect; 0% is about no effect; nearly all actives have a fitted effect of over 75% in size
Starred values were filed as active, the others as inactive; ? = inconclusive; · = no result given. Rule as the data show it, unless noted: active = activation above about 30%; inactive = the rest.

SMILES	D1 ag	D1 PAM	TRHR agonist-1	TRHR enhancer-1	D1 antag	TRHR enhancer-2	TRHR agonist-2
CC(C)(C)c1ccc(C(=O)Nc2cc(-c3ccccc3)nn2-c2ccccc2)cc1	3	2	1	2	4	·	·
Cc1ccc(C)c(N2CCN(C(=O)c3ccc4c(Cl)c5c(nc4c3)CCCC5)CC2)c1	5	9	0	2	3	·	·
Cc1cc(=O)n2cc(-c3ccccc3)nc2[nH]1	1	-5	0	2	-11	·	·
COc1cc(/C=C2\SC(=S)N(N(C)c3ccccc3)C2=O)ccc1O	26	-3	36*	-2	1	-11	?
COc1ccc(CNCC(O)COc2ccc(C)cc2[N+](=O)[O-])cc1 (configuration not stated)	22	-14	34*	2	-10	4	2%
CNC(=O)c1cc2cccc(OC)c2oc1=O	0	-2	0	4	-12	·	·
COc1ccc(C2C(C#N)=C(N)Oc3cc(N)ccc32)cc1 (configuration not stated)	2	-4	0	63*	-3	7	-1%
COc1ccc(C(=O)Oc2ccc(/C=N/NC(=O)c3ccccc3OC)cc2[N+](=O)[O-])cc1	2	-6	0	51*	3	-3	2%
CCc1cccc(-n2nnc(-c3nsc(NC(=O)c4cccc(OC)c4)n3)c2C)c1	3	7	0	1	1	·	·
CCOC(=O)CN1C(=O)S/C(=C/C=C/c2ccc(N(C)C)cc2)C1=O	105*	-6	32*	-6	-18	-1	?
COc1cc(OC)cc(C(=O)NCc2cc(C)nc3ccccc23)c1	5	11	33*	-2	-3	-8	1%
CC(C)Cc1nn2c(=O)cc(COC(=O)c3ccc4c(c3)OCO4)nc2s1	2	-3	0	-1	3	·	·
CC(=O)Nc1ccccc1-c1nn[nH]n1	2	9	44*	11	1	-6	-1%
N=C1/C(=C/c2coc3ccccc3c2=O)C(=O)N=C2SC(c3ccco3)=NN12	16	9	6	-2	6	·	·
Cc1cc2c(cc1S(=O)(=O)NCc1ccc(F)cc1)OCCN2C	0	-1	0	22	-3	·	·
COc1ccc(Br)cc1C(=O)Nc1ccc(C(=O)NCC(C)C)cc1	2	-8	-2	46*	5	10	1%
CCC(=O)Nc1cc(-c2cccc(C)c2)nn1-c1ccccc1	0	0	0	6	9	·	·
CCn1nc(-c2ccccc2)c2nc3ccccc3nc21	98*	0	20	-5	17	·	·
CCN(C(=O)C1CCN(S(=O)(=O)c2ccc3c(c2)oc(=O)n3C)CC1)c1cccc(C)c1	1	·	0	-6	-39*	·	·
CC(C)c1ccc(C(=O)NCCCN2CCOCC2)cc1	3	-1	0	-3	-19	·	·
CCC(=O)Nc1ccccc1-c1nc2ccccc2n(CC(=O)c2ccc(Br)cc2)c1=O	-1	0	0	-1	-1	·	·
O=C(N/N=C/c1c(O)ccc2ccccc12)c1ccc(CO)nc1	23	-3	32*	1	10	4	?
C[N+](C)(C)CCOC(N)=O	9	-4	29	4	2	3	4%
CCCC(=O)NCCCc1nc2ccccc2n1C(C)C	1	-12	0	47*	-24	-2	1%
COc1cc([N+](=O)[O-])c2nccnc2c1	2	-5	0	44*	3	13	1%
Brc1ccc(-c2ccc(CNCCSc3nnnn3-c3ccccc3)o2)cc1	14	9	4	4	21	·	·
COc1ccc(-c2nc3c4ccccc4n(CC(=O)N4CCN(c5ccccc5OC)CC4)c(=O)n3n2)cc1	0	2	0	5	·	·	·
CN1C(=O)c2cccc3c(Cl)ccc(c23)C1=O	3	1	0	-2	3	·	·
